Smad3 FoxH1 inh: Smad3 (human) transcription factor binding inhibition; P84022; TR-FRET Smad3/Dy647-FoxH1 peptide binding, europium anti-His; inhibition, % at 25 µM; 88,000 compounds, 0.29% hits;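 active = compounds that reduce the energy-transfer binding signal between the protein and its labelled peptide by more than half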;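 note: 0% = Smad3 plus labelled peptide maximal FRET and 100% = peptide-only background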
ERb coact inh: blocks coactivator binding to human estrogen receptor beta; inhibition, % at 25.6 µM; TR-FRET ER-beta LBD / SRC1-Cy5 peptide binding; receptor agonist-loaded with 1 µM estradiol; 86,000 compounds, 1.3% hits; Q92731; AID 633;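 active = compounds whose percent inhibition of the receptor-coactivator binding signal exceeds about 50% in the single-dose screen, limit read from the data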;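 note: 0% = receptor plus peptide wells without compound and 100% = peptide-only wells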
Target sequence (Q92731 whole entry, looked up, the tested form may be a part): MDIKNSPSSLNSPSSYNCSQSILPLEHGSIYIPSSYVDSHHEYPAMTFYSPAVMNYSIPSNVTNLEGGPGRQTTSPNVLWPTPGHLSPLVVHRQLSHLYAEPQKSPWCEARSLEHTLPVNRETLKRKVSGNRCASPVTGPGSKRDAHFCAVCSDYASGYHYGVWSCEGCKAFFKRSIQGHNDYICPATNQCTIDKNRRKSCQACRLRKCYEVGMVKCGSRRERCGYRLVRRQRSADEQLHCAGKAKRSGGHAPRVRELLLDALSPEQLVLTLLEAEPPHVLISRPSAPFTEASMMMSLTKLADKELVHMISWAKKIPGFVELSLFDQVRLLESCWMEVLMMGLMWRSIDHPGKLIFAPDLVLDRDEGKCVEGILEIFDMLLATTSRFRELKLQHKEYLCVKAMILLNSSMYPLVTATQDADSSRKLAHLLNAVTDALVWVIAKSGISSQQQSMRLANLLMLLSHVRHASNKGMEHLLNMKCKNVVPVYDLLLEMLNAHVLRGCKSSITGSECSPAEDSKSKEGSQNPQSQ
Candida biofilm: kills Candida albicans biofilms | C. albicans biofilm + clotrimazole, Alamar Blue | inhibition, % at 6 µM | 85,000 compounds, 0.14% hits | AID 834;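 active = inhibition above 20%; inactive = inhibition below 20%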;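 note: preformed 24 hr biofilms exposed to compound for 48 hr; 0% = biofilm without compound and 100% = blank killed by clotrimazole plus chlorhexidine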
ERa coact pot: enhances coactivator binding to human estrogen receptor alpha. coactivator binding (% of control), % at 25.6 µM. P03372. AID 639. 86,000 compounds, 1.3% hits. TR-FRET ERalpha-LBD/SRC-Cy5 coactivator binding, 2 h; 100 = basal binding, no effect; in the data active = activity above about 200%;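 note: binding measured in presence of low estradiol as agonist stimulus; 0% = peptide alone without receptor and 100% = receptor with peptide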
ERa SRC1 inh: ER-alpha (human) coactivator binding inhibition; AID 629; inhibition, % at 25.6 µM; 86,000 compounds, 1.7% hits; TR-FRET ER-alpha LBD / SRC-1 peptide, estradiol-bound; P03372; in the data active = inhibition above about 50%;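 note: 0% = receptor plus peptide control and 100% = peptide only without receptor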
MT1-MMP txn act: MT1-MMP promoter transcription activation; HT1080 MT1-MMP promoter luciferase reporter, luminescence, overnight; active compounds read high; activation factor at 10 µM; 86,000 compounds, 0.16% hits; AID 750;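 active = activation factor of at least 2 for MT1-MMP transcription at 10 µM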
Starred values were filed as active, the others as inactive; / = no result given; + = active, no number; [ ] = dose if it differs, or a comment. Sampled rows, rich in hits. Any-hit rate of the full collection: about 3.8%.

SMILES | Smad3 FoxH1 inh | ERb coact inh | Candida biofilm | ERa coact pot | ERa SRC1 inh | MT1-MMP txn act
CCC(=O)N1CCN(c2ccc(NC(=O)COc3ccccc3Cl)cc2)CC1 | -4.7 | -9.5 | 8.1 | 115.3 | -4.4 | 0.9
O=C(O)CCCC(=O)N1CCN(c2cccc(Cl)c2)CC1 | 21.6 | -0.8 | 4.9 | 331.4*[fluorescence artefact?] | -10.0 | 1.1
C=CCNC(=O)Nc1ccc2oc(C)nc2c1 | 8.4 | 86.4*[fluorescence artefact?] | 6.2 | 110.5 | 14.9 | 1
Cc1ccc(N=Cc2c(O)n(-c3ccc4c(c3)OCO4)c(=O)c3ccccc23)cc1 | -10.0 | 34.1 | 8.7 | 31.1 | 68.7* | 1
Cc1ccc(NC(=O)CSC2=C(C#N)C(c3ccco3)CC(=O)N2)cc1 (configuration not stated) | -1.1 | 11.2 | 4.7 | 100.7 | 7.8 | 1.3
CCC1=C2CC[C@H]3C(=O)N(c4ccccc4)C(=O)[C@H]3[C@H]2[C@@]2(Cc3ccccc3)C(=O)N(CC(=O)OC)C(=O)N2C1=O | / | / | / | / | / | 1.1
CCN1CCn2c3c(c4cc(C)ccc42)CCCC31 (configuration not stated) | -6.8 | 55.5*[fluorescence artefact?] | -0.3 | 79.4 | 34.2 | 1.2
CCN(CC)c1ccc(Nc2nc(N3CCOCC3)c3ccccc3n2)cc1 | -1.2 | 1.6 | 3.6 | 75.0 | 4.3 | 1.3
C=CCc1cccc2cc(C(=O)NCc3cccnc3)c(=O)oc12 | 8.0 | 43.8 | 1.6 | 64.5 | 80.7*[fluorescence artefact?] | 1.2
Cc1ccc(-c2csc3nnc(SCc4csc(C)n4)n23)cc1 | 9.8 | -0.3 | 12.2 | 365.5*[fluorescence artefact?] | 1.1 | 1
[Cu].[NH-][C@H](CC(=O)O)C(=O)O.[NH-][C@H](CC(=O)O)C(=O)O | 3.1 | / | / | / | / | /
COc1ccc(/C=N/N2C(=O)CSC2=S)cc1 | 2.5 | 1.1 | 4.0 | 102.1 | -6.9 | 1.1
C[C@@]12C[C@H](O)[C@@H]3[C@H](CCC4=CC(=O)CC[C@]43C)[C@H]1CC[C@H]2c1csc(-c2ccccc2)n1 | 0.4 | / | / | / | / | /
CC(C)CNC(=O)COC(=O)c1cncc(Br)c1 | -15.6 | -1.4 | 4.6 | 94.9 | -7.8 | 0.9
CCOC(=O)Cc1cc(=O)n2[nH]c(-c3ccc(Cl)cc3)cc2n1 | 0.9 | 7.0 | 5.6 | 89.2 | 14.2 | 1.1
Cc1csc2ncc(C(=O)Nc3ccccc3Cl)c(=O)n12 | 23.1 | 64.9*[fluorescence artefact?] | 4.3 | 238.6*[fluorescence artefact?] | 58.4*[fluorescence artefact?] | 1.7
C[C@@]12CC[C@H]3c4ccc(O)cc4CC[C@@H]3[C@H]1CC[C@H]2OC(=O)CCc1ccccc1 | 13.3 | / | / | / | / | /
CCCCSc1nc(O)c(C2OC(=O)c3c2ccc(OC)c3OC)c(=O)n1C (configuration not stated) | -5.5 | 4.0 | 6.0 | 97.2 | 3.0 | 1.1
NCCCc1c(-c2ccccc2)nc(N)[nH]c1=O | -17.5 | / | / | / | / | /
CCOC(=O)CSc1nc2cc(C)ccc2cc1C#N | 0.4 | 3.0 | -4.9 | 111.2 | 3.6 | 1.7
CCN(CC)c1ccc2cc(-c3nnc(-c4ccccc4)o3)c(=O)oc2c1 | -5.3 | 31.7 | 6.3 | 193.5 | 48.0 | 2*
Cc1cc2sc(C(=O)O)c(C)c2s1 | 54.0*[fluorescence artefact?] | -1.7 | 5.0 | 105.0 | 21.3 | 1.2
COc1ccc(NS(=O)(=O)c2ccc(SC)cc2)cc1 | -9.2 | 0.0 | 7.3 | 108.2 | 3.8 | /
COC(=O)[C@@]1(Cc2ccccc2)[C@H]2c3cc(C(=O)N(C)C)n(Cc4ccc(O)c(OC)c4)c3C[C@H]2CN1C(=O)c1ccccc1 | / | / | / | / | / | 1.1
COC(=O)c1ccc(C(NC(=O)OCc2ccccc2)/C(C)=C/[C@@H](C)C(=O)NCCO)cc1 (some centres not stated) | / | / | / | / | / | 1
SMILES | Smad3 FoxH1 inh | ERb coact inh | Candida biofilm | ERa coact pot | ERa SRC1 inh | MT1-MMP txn act
CCN(CCO)C[C@@H]1CCC[C@@H]2CCCC[C@H]21 | 0.0 | / | / | / | / | /
c1ccc2c[n+](Cc3ccnc4ccccc34)ccc2c1 | 101.1* | / | / | / | / | /
CCOC(=O)C(C)n1cnc2sc3c(c2c1=O)CCC3 (configuration not stated) | 20.6 | 41.3 | 3.7 | 107.8 | 17.1 | 1.1
CC1(C)Cc2ccccc2-c2nnc(SCC(=O)N3CCc4ccccc43)n21 | -11.3 | 33.2 | 5.2 | 293.1*[fluorescence artefact?] | 42.9 | 1.1
Cc1ccc(NC(=O)CN(C)S(=O)(=O)c2cccc3cccnc23)cc1 | 5.4 | -6.7 | 23.4* | 110.2 | -4.9 | 1
COc1ccc(NC(=O)c2ocnc2C)cc1OC | 2.6 | -5.9 | 5.6 | 111.2 | -5.2 | 1.2
C=CCn1c(SCC(=O)NC(=O)NCc2ccco2)nc2sc(CC)cc2c1=O | 3.5 | 64.8* | 5.0 | 47.3 | 73.5* | 1.2
Cc1nnc(SCC(=O)NC(=O)NCc2ccco2)n1Cc1ccccc1 | 28.5 | 33.0 | 5.3 | 149.7 | 52.5* | 1
NCCSC[C@H](N)C(=O)O | 2.8 | / | / | / | / | /
O=C(O)c1c[nH]c2ccc(S(=O)(=O)N3CCOCC3)cc12 | 6.8 | -7.4 | 8.5 | 106.9 | -5.8 | 1.1
CC(N=Cc1cccc(O)c1O)c1ccccc1 (configuration not stated) | 5.1 | 57.7*[fluorescence artefact?] | 5.8 | 83.5 | 17.1 | 0.9
CCc1ccc(NC(=O)c2noc3c2CCC3)cc1 | -4.7 | 76.5* | 3.3 | 42.7 | 81.5* | /
Cc1ccc(C(=O)CN2CCC(NC(=O)C3CCCCC3)CC2)cc1 | -2.6 | 1.4 | -1.5 | 604.7*[fluorescence artefact?] | 6.9 | 1.1
COc1ccc(N2CC(C(=O)Nc3ccccc3C(=O)NCc3ccco3)CC2=O)cc1 (configuration not stated) | -11.5 | -18.3 | -0.4 | 101.6 | 0.7 | 1.2
O=C(O)c1cc2sccc2s1 | -0.1 | 59.0* | 8.4 | 107.4 | 0.8 | 1.1
COCCCN1C(=O)C(=O)/C(=C(/O)c2ccc3c(c2)OCCO3)C1c1ccc(C(=O)OC)cc1 (configuration not stated) | 28.2 | 80.0*[fluorescence artefact?] | 6.8 | 68.0 | 77.0*[fluorescence artefact?] | 1.1
O=C(CCSc1nnc(-c2ccncc2)o1)Nc1ccc(Cl)cc1 | 14.2 | 6.0 | 3.5 | 102.7 | -1.8 | 1
c1coc(-c2ncc[nH]2)c1 | -1.7 | -7.2 | 4.4 | 118.7 | -13.5 | 1.1
O=c1ccc(/C=C/c2ccccc2)nn1Cc1ccc(Cl)cc1Cl | 2.6 | 9.4 | -2.0 | +[fluorescence artefact?] | -2.5 | 1.1
O=C(CSc1nnc(-c2cccs2)n1-c1ccccc1)NCc1ccc2c(c1)OCO2 | -4.5 | -1.6 | 2.8 | 119.8 | 2.1 | 1
COc1nc2cc(C)ccc2cc1-c1noc(-c2cccnc2)n1 | 3.7 | 40.9 | 3.3 | 189.2 | 50.5*[fluorescence artefact?] | 1.2
CCOC(=O)c1csc(NC(=O)c2ccc(OC)c(OC)c2)n1 | 1.5 | -3.4 | 9.0 | 278.8*[fluorescence artefact?] | -24.4 | 1.2
CCSc1nnc(NC(=O)c2ccc(Br)s2)s1 | 18.7 | 28.4 | 4.7 | 396.0*[fluorescence artefact?] | 8.1 | 1.1
O=C(NC1CCN(Cc2ccccc2)CC1)C1CCN(c2nnc(-n3cccc3)s2)CC1 | -3.4 | 16.1 | -5.4 | -0.4 | 53.9*[fluorescence artefact?] | 1
CS(=O)(=O)N1CCN(c2ccccc2NC(=O)Cc2ccccc2)CC1 | -6.1 | -4.1 | -1.7 | 111.2 | -5.2 | 1
COc1ccc(N=C2NC(=O)S/C2=C\c2ccc(N(C)C)cc2)cc1 | -0.5 | 51.9* | 0.4 | 37.0 | 53.5* | 1.4
COc1ccc(-c2nn(-c3ccccc3)cc2/C=N/N2C(=O)CSC2=S)cc1 | -5.3 | -1.2 | 8.9 | 313.2*[fluorescence artefact?] | -20.8 | 1.5
CCc1nnc(NC(=O)CSc2ncnc3c2oc2ccccc23)s1 | -10.4 | 15.5 | 1.7 | 238.4*[fluorescence artefact?] | -18.1 | 1.1
Clc1ccc2nc(CSc3nnc(-c4c[nH]c5ccccc45)o3)cn2c1 | 10.9 | 42.0 | 5.4 | 260.8*[fluorescence artefact?] | 31.1 | 1
